Source: PubChem BioAssay (National Center for Advancing Translational Sciences (NCATS))
ALOX12 inh – blocks human arachidonate 12S-lipoxygenase | purified 12hLO, xylenol orange hydroperoxide absorbance | 580,000 tested, 1.1% active | P18054 | Potency, µM (doses to about 108 µM), for the others: top-dose activity change, negative = inhibition, actives largely listed as inhibitors; also: % is scaled to controls: 0 for no effect and ±100 for the full control effect
Target sequence (P18054 whole entry, looked up): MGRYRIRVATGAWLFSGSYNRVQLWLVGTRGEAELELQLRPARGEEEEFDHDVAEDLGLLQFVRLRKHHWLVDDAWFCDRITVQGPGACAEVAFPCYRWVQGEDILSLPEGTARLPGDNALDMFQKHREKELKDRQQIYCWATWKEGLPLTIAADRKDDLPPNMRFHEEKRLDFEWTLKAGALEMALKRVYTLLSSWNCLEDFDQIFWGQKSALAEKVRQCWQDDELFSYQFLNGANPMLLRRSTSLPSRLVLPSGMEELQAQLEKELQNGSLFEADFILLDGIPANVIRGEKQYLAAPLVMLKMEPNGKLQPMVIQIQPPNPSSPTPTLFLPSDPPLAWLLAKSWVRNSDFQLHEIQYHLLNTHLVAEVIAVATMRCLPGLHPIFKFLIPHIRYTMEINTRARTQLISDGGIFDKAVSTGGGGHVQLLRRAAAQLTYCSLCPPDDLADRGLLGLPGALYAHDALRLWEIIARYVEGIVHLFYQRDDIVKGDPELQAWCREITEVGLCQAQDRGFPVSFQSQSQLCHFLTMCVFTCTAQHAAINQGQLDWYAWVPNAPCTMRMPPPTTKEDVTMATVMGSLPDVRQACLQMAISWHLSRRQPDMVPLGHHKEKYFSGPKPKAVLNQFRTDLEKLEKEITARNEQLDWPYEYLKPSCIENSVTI
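Hydroperoxide product was detected by ferrous iron/xylenol orange as the 573 to 405 nm absorbance ratio. Arachidonic acid at 40 uM (final) was turned over for 30 min at room temperature by 150 nM human 12hLO, pH 7.0 Hepes buffer, after 15 min compound preincubation.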
gsp antag – antagonists of gsp mutant (McCune-Albright syndrome); gsp-mutant cells, cAMP HTRF, 30 min; Potency, µM (highest dose often 76.9 µM), inactives show top-dose activity change, negative = inhibition, actives largely listed as inhibitors; 340,000 tested, 0.4% active; AID 624288; calls by dose curve; cell line not stated here;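 also: intracellular cAMP measured with PDE inhibitor Ro 20-1724 present during compound exposure; % is scaled to controls: 0 for no effect and ±100 for the full control effect; nearly all actives have a fitted effect of over 65% in size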
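G418-selected cells were plated in DMEM/10% FBS for 16-24 h at 37C, then treated with compounds plus the PDE inhibitor […] (300 uM solution added) for 30 min at 37C. Intracellular cAMP was measured by HTRF after 30 min lysis at room temperature.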
gsp agonist – activates gsp, the McCune-Albright syndrome mutation. gsp mutant cells, cAMP HTRF, 30 min. Potency, µM (doses to about 76.9 µM), without a hit: at the top dose activation (cAMP increase), usual class: activators. 340,000 tested, 0.13% active. AID 624287; active = well fitted activation curve with a large enough effect; inconclusive = small, poorly fitted or top-dose-only effect, or another doubt; inactive = no such curve, though single readings can be large or run the other way; cell line not stated here;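 also: phosphodiesterase inhibitor Ro 20-1724 added with compounds to block cAMP breakdown; nearly all actives have a fitted effect of over 60% in size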
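Cells stably selected in G418 were plated at 2000/well, grown 16-24 hr, then given compounds in DMSO with the PDE inhibitor […] (300 uM solution added) for 30 min at 37C; cAMP was read by HTRF.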
FUS suppressor – rescues growth of FUS-expressing yeast | S. cerevisiae FUS-expressing, growth rescue, OD600, 24 h | Potency, µM (highest dose often 76.6 µM), actives largely listed as activators | 390,000 tested, 0.24% active | AID 1347120;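 also: plate controls were DMSO vehicle for no effect and reference control for full effect; nearly all actives have a fitted effect of over 55% in size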
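Toxicity suppression screen in FUS-yeast. Cells induced with 2% galactose, starting OD 0.005, treated 24hr at 30C with compounds at multiple final concentrations; growth by OD600.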
Mito fusion act – blocks mitochondrial division or promotes mitochondrial fusion | S. cerevisiae fusion-defective mutant growth rescue, CellTiterGlo 48 h | Potency, µM (series often up to 46.1 µM), for the others: at the highest dose growth rescue (activation), most hits filed as activators | 320,000 tested, 0.23% active | AID 485298; also: % of control where 0% means no effect; nearly all actives have a fitted effect of over 45% in size
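Compounds are tested for their ability to restore growth of mitochondrial fusion-defective yeast strains at non-permissive 37C in YPEG medium over 48 hours. Viability is quantified by luciferase luminescence.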
* hit, by the source's call; i = inactive; ? = inconclusive; . = no result shown; ! = a repeat was not active; [ ] = remark or other dose. Hits are enriched below; roughly 1.6% of the tested compounds scored in any of these assays. Unless noted, calls follow the shape of the dose curve; as a rule, active = well fitted curve in the direction sought with a large enough effect; inconclusive = small, poorly fitted or top-dose-only effect, or another doubt; inactive = no such curve, though single readings can be large; an effect the other way counts as inactive or inconclusive. Potency is read from the fitted curve at half-maximal effect.

SMILES | ALOX12 inh | gsp antag | gsp agonist | FUS suppressor | Mito fusion act
COc1cccc2c(=O)cc(C)n(CC(=O)Nc3ccc(C)c(C)c3)c12 | -18% | -23% | 37% | i | -1%
NCCCC[C@@H]1NC(=O)c2cc([N+](=O)[O-])cc(I)c2SC[C@@H](C(N)=O)NC(=O)[C@H](Cc2ccc(O)cc2)NC1=O | . | 8% | 12% | ? | 0%
CCCCCN(CCC(=O)NCCC(C)C)C(=O)c1cc(C)oc1C | -10% | . | . | . | .
N[n+]1cccc2ccccc21 | 18µM* | . | . | . | .
CCCCNC(=O)c1cccc(NC(=O)c2ccccc2C)c1 | 11% | . | . | . | .
CCOC(=O)c1ccc(NC(=O)c2ccc3c(c2)C(=O)N(Cc2cccnc2)C3=O)cc1 | i | 35µM* | ? | i | -1%
COc1cc(NC(c2ccccc2)c2ccccc2)cc(OC)c1OC | ? | 11µM* | 0%[15.4 µM] | i | 6%
Cc1nc2cc(NC(=O)C(C)Oc3ccc(Br)cc3)ccc2o1 (stereo not given) | -4% | . | . | . | .
O=C(Cn1cnc2nc(N3CCOCC3)sc2c1=O)Nc1ccccc1 | 17% | . | . | . | .
CSc1ccc(/C=N/Nc2ccc(F)cc2)cc1 | 1.3µM* | . | . | . | .
C[C@H]1CN([C@@H](C)CO)S(=O)(=O)c2ccc(Br)cc2O[C@H]1CN(C)S(=O)(=O)c1ccccc1F | ? | . | -2% | i | .
Cc1cc(NS(=O)(=O)c2ccc(NC(=S)NC(=O)c3ccc(F)cc3)cc2)no1 | 25µM* | -13% | -2%[15.4 µM] | i | 4%
CCCC(=O)Nc1ccc2oc(-c3ccccc3C)nc2c1 | -38% | . | . | . | .
C/C(=N/Nc1ccc(Cl)cc1)c1ccc(Br)s1 | 11µM* | . | . | . | .
COc1cccc(-c2cc(-c3cn[nH]c3)c3cncn3c2)c1 | -5%[176 µM] | . | . | . | .
Cc1ccc(C2C3=C(CCCC3=O)Nc3nc(SCCC(C)C)[nH]c(=O)c32)o1 (stereo not given) | 7.9µM* | . | . | . | .
C=C(C)C1CC=C(C)/C(=N\NC(=S)Nc2ccc(C)cc2)C1 (stereo not given) | 22µM* | ? | -18% | . | 0%
COc1ccccc1-n1c(SCC(=O)Nc2ccc(C)cc2)nc(O)cc1=O | 0.32µM*! | 1% | 4% | ? | 2%
CC(C)(C)c1ccc(-c2cc(C[C@H]3CNCC[C@H]3CC(=O)N3CCC(n4c(=O)[nH]c5ccccc54)CC3)no2)cc1 | 32µM* | . | . | . | .
O=C(Nc1cccc(NC(=O)c2ccccc2Cl)c1)c1ccc([N+](=O)[O-])o1 | ? | 40µM* | -20% | i | -27%
C/C(=N\Nc1cc(-c2ccccc2)nc(-c2ccc(Br)cc2)n1)c1cccc(N)c1 | 10% | -4% | -4% | 13µM* | .
CCN(C(=O)Cn1c(=O)n(-c2ccccc2)c(=O)c2ccc(C(=O)NCc3ccc4c(c3)OCO4)cc21)c1cccc(C)c1 | 0% | . | . | 35µM* | .
O=C(Cn1ccc(=O)[nH]c1=O)N1C[C@H]2CC[C@@H]1CN(Cc1cscn1)C2 | 8.9µM* | . | . | . | .
CCOC(=O)c1cccc(NS(=O)(=O)c2cc(-c3nn(C)c(=O)c4c3CCCC4)ccc2C)c1 | 11% | . | . | . | .
Cc1ccc(NC(=S)NNc2ccc(C(=O)O)cc2[N+](=O)[O-])cc1C | 1.4µM* | -19% | -20%[15.4 µM] | i | .
SMILES | ALOX12 inh | gsp antag | gsp agonist | FUS suppressor | Mito fusion act
Oc1ccc(/C=N/N2CCN(C3c4ccccc4-c4ccccc43)CC2)cc1 | -8% | -2% | -13%[15.4 µM] | i | -1%
O=C(C(Cl)Cl)N1CCN(Cc2ccc3c(c2)OCO3)CC1 | ? | -1% | -11% | i | 2%
O=C(NCCc1ccc(Cl)cc1)c1ccccn1 | 32µM* | . | . | . | .
COc1cc(/C=C/C(=O)OCC(=O)Nc2ccc(C)c(S(=O)(=O)N3CCCCC3)c2)ccc1O | -6% | -6% | -4%[15.4 µM] | ? | 0%
COc1ccc(-c2cc(C(=O)N3CCN(Cc4ccccc4)CC3)c3ccccc3n2)cc1 | 8% | . | . | . | .
COc1cccc(OC)c1C(=O)Nc1nc(-c2ccccc2)cs1 | -18% | -2% | -56% | i | 0%
COc1ccc(NC(=O)N2CCCC(c3ccccc3)C2)cc1 (stereo not given) | 0% | -3% | 10% | i | -12%
Cc1ccc(CN2CC3(C2)NC(=O)c2ccccc2O3)cc1 | 49%[176 µM] | . | . | . | .
CCN1CCN(C(=O)c2ccc3c(c2)N(Cc2ccc(Cl)cc2)C(=O)c2ccccc2S3(=O)=O)CC1 | ? | . | . | i | .
COc1ccccc1S(=O)(=O)N(C)C[C@H]1Oc2cc(C#CCC3CCCC3)ccc2S(=O)(=O)N([C@H](C)CO)C[C@H]1C | 20µM* | . | -123% | ? | .
COCCNC(=S)NC(=O)c1ccc(C(C)(C)C)cc1 | 13µM* | 2% | -7% | i | -2%
O=C(C=Cc1ccc(O)cc1)c1ccc(O)cc1O | 7.9µM* | . | . | . | .
